PubChem BioAssay (NCI)
This is part of a sample that, as a whole, favours compounds with a hit. Of some 83,000 tested, about 20% had one in any assay.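 A percent growth of 40 corresponds to 60% growth inhibition; 0 means no net growth; -100 means all cells died. Active threshold: below 10.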 A number with no mark means an inactive call. The source made the active and inactive calls.

What was measured:
Assay in all cases: NCI-60 one-dose screen, 48 h (100 = growth as untreated, 0 = no growth, -100 = all killed)
SR leukemia = conditions: 10 µM unless noted
OVCAR-8 ovarian = conditions: 10 µM unless noted
OVCAR-5 ovarian = conditions: 10 µM unless noted
OVCAR-4 ovarian = conditions: 10 µM unless noted
SK-OV-3 ovarian = conditions: 10 µM unless noted
IGROV1 ovarian = conditions: 10 µM unless noted
OVCAR-3 ovarian = conditions: 10 µM unless noted
HS 578T breast = conditions: 10 µM
NCI/ADR-RES ovarian = conditions: 10 µM unless noted
T-47D breast = conditions: 10 µM unless noted
BT-549 breast = conditions: 10 µM unless noted
MDA-MB-435 melanoma = conditions: 10 µM unless noted
SW-620 colon = conditions: 10 µM unless noted
MCF7 breast = conditions: 10 µM unless noted
HCT-116 colon = conditions: 10 µM unless noted
HCC-2998 colon = conditions: 10 µM
KM12 colon = conditions: 10 µM unless noted
RPMI-8226 leukemia = conditions: 10 µM unless noted

| SMILES | growth (SR leukemia) | growth (OVCAR-8 ovarian) | growth (OVCAR-5 ovarian) | growth (OVCAR-4 ovarian) [%] | growth (SK-OV-3 ovarian) | growth (IGROV1 ovarian) | growth (OVCAR-3 ovarian) | growth (HS 578T breast) | growth (NCI/ADR-RES ovarian) | growth (T-47D breast) | growth (BT-549 breast) | growth (MDA-MB-435 melanoma) | growth (SW-620 colon) | growth (MCF7 breast) | growth (HCT-116 colon) | growth (HCC-2998 colon) | growth (KM12 colon) | growth (RPMI-8226 leukemia) |
| --- | --- | --- | --- | --- | --- | --- | --- | --- | --- | --- | --- | --- | --- | --- | --- | --- | --- | --- |
| CC(=Nc1ccccc1)C1=C(O)C(Cc2ccccc2)NC1=O (configuration not stated) | -12% (active) | -50.4% (active) | 18.9% | 39.6 | 16.8% | 6.28% (active) | -42.4% (active) | -15.3% (active) | -8.97% (active) | 67.6% | 13.9% | -27.3% (active) | 19.3% | 9.54% (active) | 2.49% (active) | -20.6% (active) | -46.3% (active) |  |
| NC[C@@](O)(c1ccc(Cl)cc1)c1ccc(-c2cn[nH]c2)cc1 | 0.545% (active) | 29.1% | 18.8% |  | 20% | -18% (active) | 52.4% |  | 40.9% | -57.9% (active) | 14.6% | 12.2% | 7.7% (active) | -22.2% (active) | 0.471% (active) | 12.7% | 16.6% | 19.1% |
| O=C(COc1cccc(/C=C2\Cc3ccc(Cl)cc3C2=O)c1)Nc1nccs1 | 48% |  | 102% | 81.6 | 96% |  | 89.6% | 105% | 76.6% | 55.5% | 87.3% | 86.6% | 110% | 35.1% | 64.5% |  | 77.2% | 54.6% |
| CCCC(=O)OCC1OC(n2cnc3c(=S)nc[nH]c32)C(OC(=O)CCC)C1OC(=O)CCC (configuration not stated) | 24% | -8.32% (active) | 46.2% | 31.3 | 21% | 14.7% | 22.7% | 47.7% | 48.3% | 36.5% | 45.5% | 38% | 38.1% | 24.2% | 35.9% |  | 43.3% |  |
| O=C(c1ccc(F)c(F)c1Nc1ccc(I)cc1F)N1CC(O)([C@@H]2CCCCN2)C1 | -15.2% (active) | 47.9% | 7.14% (active) |  | 29.2% | 2.25% (active) | 58.7% |  | 39.7% | 11.8% | 47.1% | 21% | 17.5% | 14.1% | 5.24% (active) | -51.9% (active) | 12.1% | 26.7% |
| CCOC(=O)c1sc(NC(=O)COc2ccc(/C=C3\Cc4ccc(Cl)cc4C3=O)cc2)nc1C | 103% |  | 111% | 112 | 110% |  | 113% | 116% | 93.9% | 92.9% | 94.5% | 105% | 123% | 96.1% | 92.9% |  | 112% | 96.1% |
| C=CC(=O)Nc1cccc(Oc2nc(Nc3ccc(N4CCN(C)CC4)cc3)nc3ccsc23)c1 | -23.5% (active) | -38.8% (active) | 8.45% (active) |  | -2.6% (active) | -69.9% (active) | -80.7% (active) |  | -3.05% (active) | -51% (active) | -37.5% (active) | -93.3% (active) | -62.2% (active) | -60.9% (active) | -89.2% (active) |  | -79.1% (active) | -29.8% (active) |
| O=C(COc1ccc(/C=C2\Cc3ccc(Cl)cc3C2=O)cc1)Nc1nccs1 | 148% |  | 100% | 90 | 108% |  | 103% | 101% | 86.7% | 85.2% | 106% | 113% | 106% | 89% | 91.3% |  | 115% | 91.7% |
| Nc1nc(Nc2ccccc2)c(C=Nc2ccccc2)c(=O)[nH]1 |  | 85.2% | 90.7% | 94.8 | 86.3% | 48.5% | 110% | 87.5% | 91.9% | 81.4% | 75.1% | 94.7% | 98.4% | 92.5% | 85.1% | 99.3% |  | 94.8% |
| CC(=Nc1ccccc1)C1=C(O)C(Cc2ccc(O)cc2)NC1=O (configuration not stated) | -9.58% (active) | -53.5% (active) | 32.1% | 36.6 | 23% | 17.8% | -63.2% (active) | -27.2% (active) | -13.4% (active) | 67.4% | 15.2% | -8.69% (active) | 15.6% | 10% | 3.3% (active) |  | -35.5% (active) |  |
| C[C@@H](N)c1ccc(C(=O)Nc2ccnc3[nH]ccc23)cc1 | 9.45% (active) | 36.2% | 42.9% |  | -45.2% (active) | 27.9% | 57.9% |  | 84% | 61.9% | 13.9% | 80.4% | 20.5% | 42.7% | 14.4% |  | 30.3% | 64.7% |
